Most compounds without a hit are left out; they make up all but 21% or so of the library.
HCV inhibitor = qHTS Assay for Inhibitors of Hepatitis C Virus (HCV); Huh7.5.1 HCVcc-Cre infection, luciferase reporter, 44 h; Potency, µM (doses to about 41.8 µM), for inactives: at the top dose activity change, negative = inhibition, actives largely listed as inhibitors; 3.4% of 340,000 active; AID 651820, 2012; also: potency is read from the fitted curve at half-maximal effect; % is scaled to controls: 0 for no effect and ±100 for the full control effect
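Seed cells (1,000/well) for 4 h; treat with compound and infect with HCVcc-Cre, moi about 0.5. Incubate 44 h, then detect luciferase activity.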
Pf growth 48h = Primary qHTS for delayed death inhibitors of the malarial parasite plastid, 48 hour incubation. AID 504832, 2011. 5.9% of 310,000 active. P. falciparum luciferase growth in erythrocytes, 48 h. Potency, µM (doses to about 28.7 µM), inactives show at the highest dose activity change, negative = inhibition, most hits filed as inhibitors; also: potency is read from the fitted curve at half-maximal effect; % is scaled to controls: 0 for no effect and ±100 for the full control effect
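Parasite viability was followed by luminescence of a genomically integrated firefly luciferase. Cultures held 0.1% parasitemia at 2% hematocrit (final), incubated under 5% CO2 at 37 C.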
Pf growth 96h = Primary qHTS for delayed death inhibitors of the malarial parasite plastid, 96 hour incubation. Potency, µM (top dose mostly 28.7 µM), for the others: at the top dose activity change, negative = inhibition, actives largely listed as inhibitors. P. falciparum luciferase reporter growth, 96 h. 6.9% of 320,000 active; also: potency is read from the fitted curve at half-maximal effect; % is scaled to controls: 0 for no effect and ±100 for the full control effect
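Delayed-death screen, second-generation endpoint: infected erythrocytes, 2% hematocrit, 0.05% parasitemia final; 96 hours at 37 C, 5% CO2; luciferase detection reagent; luminescence decrease equals reduced growth.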
HCMV inh = qHTS Assay for inhibitors of the human cytomegalovirus (HCMV). HFF cells, HCMV-luciferase reporter, 72 h; active compounds read low. activity change, negative = inhibition, % at 57.5 µM. 4.5% of 410,000 active. AID 1259415, 2018; in the data active = activity change below about -60%; inconclusive = no clear call, values can overlap the other calls; inactive = above about -39%; also: % is scaled to controls: 0 for no effect and ±100 for the full control effect
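Screen run at 2 compound doses on HFFs infected with reporter HCMV, MOI 1 PFU/cell. Luciferase activity from cell lysates at 72 h post infection gave inhibition relative to buffer-only and Salinomycin wells.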
Shiga inhibitor = A qHTS for Small Molecule Inhibitors of Shiga Toxin; Vero cells, Shiga toxin protein synthesis inhibition reporter; inhibition, % at 38.7 µM; 9.2% of 290,000 active; AID 2315, 2010; in the data active = inhibition mostly above about 28%, no sharp cut-off; inactive = mostly below about 43%; also: 0% is about no effect
Cycloheximide cs = Cycloheximide Counterscreen for Small Molecule Inhibitors of Shiga Toxin; cell reporter, cycloheximide protein synthesis inhibition counterscreen; max response, %; 12% of 300,000 active; in the data active = max response mostly above about 13%, no sharp cut-off; inactive = mostly below about 14%; also: read at 38.3 µM for the half of the compounds with a filed dose; 0% is about no effect
The depositor's hits bear a star; i = inactive; ? = inconclusive; . = no result shown; ! = a repeat was not active; [ ] = remark or other dose. Unless noted, calls follow the shape of the dose curve; as a rule, active = well fitted inhibition curve with a large enough effect; inconclusive = small, poorly fitted or top-dose-only effect, or another doubt; inactive = no such curve, though single readings can be large or run the other way.

SMILES	HCV inhibitor	Pf growth 48h	Pf growth 96h	HCMV inh	Shiga inhibitor	Cycloheximide cs
O=C(C=Cc1ccco1)c1ccco1	16%	.	.	18	.	.
CCCN1CCN(CCCNC(=O)c2cc3c(s2)-c2c(C)cccc2OC3)CC1	2.5µM*	?	29%	-70*!	6	-1
COc1cccc2c1-c1c(O)cccc1C2=O	1%	-2%	6%	-3	.	-1
COc1cccc(-c2nn(-c3ccccc3)cc2CN(C)Cc2c(C)nc3ccccn23)c1	?	?	29%	-21	14	-3
Cc1cc(N2CCCCC2)nc2ccc(NC(=O)CCC(=O)N3CCN(c4ccccc4)CC3)cc12	.	.	.	30	.	.
CC1(C)CN=C(Nc2nc3ccccc3s2)S1	5%	182%	-28%	108	77*	38*
O=C(N[C@H]1CC[C@@H](CCNS(=O)(=O)c2ccccc2Cl)O[C@@H]1CO)c1ccccc1	.	.	.	-23	.	.
CCOc1cc(C=NN2CCCCCC2)ccc1O	?	.	.	-12	.	.
O=C(CSc1nc2c([nH]c3ccccc32)c(=O)n1-c1ccccc1)N1CCCc2ccccc21	.	.	.	31	.	.
Cc1cc(C(=O)CSc2nnc(-c3ccc(Cl)cc3)n2C)c(C)n1CC1CCCO1 (stereo unspecified)	-20%	?	0%	27	-11	10
O=C(NCc1ccccc1)[C@]1(C(F)(F)F)C[C@H](CCCO)CCCO1	.	.	.	.	2	-1
Cc1ccc(S(=O)(=O)N2CCN(C(=O)CC(C)C)CC2)cc1	9%	165%	32%	-34	81*	32*
O=c1c2c3c(sc2nc2n1CCCCC2)CCCC3	-16%	120%	.	60	97*	31*
CCCCCCCCCCCCCCCC(=O)OCC(O)C1OC(=O)C(O)=C1O (stereo unspecified)	.	.	.	.	9	6
Nc1nc(-c2ccc3ccccc3c2)cs1	-7%	340%	?	4	86*	43*
CCN(CC)S(=O)(=O)c1ccc(C)c(NC(=O)COC(=O)CN2C(=O)NC(C)(C)C2=O)c1	-10%[8.37 µM]	-7%	14%	-25	.	.
O=C(NCc1ccccc1)C(c1ccccc1F)N(C(=O)c1csnn1)C1CCCC1 (stereo unspecified)	22%	-10%	?	?	-7	-2
Cc1cc(OCC(=O)NC2CC2)c2c(C)c(C)c(=O)oc2c1	-15%	-2%	12%	29	-4	-1
CCOc1cc(-c2c(C#N)c(N)nc3c2CCCC3C)ccc1O (stereo unspecified)	?	-24%	2.9µM*	-10	-14	-2
CCCC(=O)N(Cc1cccnc1)c1nc2c(OC)ccc(Cl)c2s1	?	?	12µM*	-22	-7	-8
O=C(Nc1nccs1)C1(S(=O)(=O)c2ccc(Cl)cc2)CC1	-12%	-10%	-15%	14	-16	-6
NS(=O)(=O)c1ccc(CNC(=O)/C=C/c2cccc(Cl)c2)cc1	2%	8%	?	5	-9	-2
CCOc1ccccc1/C=C/C(=O)c1ccc(Cl)cc1	-15%	13%	-77%	6	23	15*
COC(=O)c1c(C)oc2ccc(N(C(=O)c3ccncc3)S(=O)(=O)c3ccc(C)cc3C)cc12	1.6µM*	0%	2%	-92*	-15	7
CCOC(=O)c1cn(CC)c2cc(N3CCN(C)CC3)c(F)cc2c1=O	15%	12µM*	?	15	-6	-4
SMILES	HCV inhibitor	Pf growth 48h	Pf growth 96h	HCMV inh	Shiga inhibitor	Cycloheximide cs
CCOc1cc(C(=O)N/N=C/C(Br)=C/c2ccccc2)cc(OCC)c1OCC	?	-19%	?	-76*	-16	2
CC(C)(C)OC(=O)N1CCC(NC(=O)c2nc[nH]c2C(=O)NCc2ccccc2)CC1	-13%	?	?	-19	.	.
C[C@H]1C(=O)N(S(=O)(=O)c2ccccc2[N+](=O)[O-])[C@H]1c1ccc(-c2ccccc2)cc1	.	.	.	.	10	6
CCc1nc2c(OCCc3cccc(OC)c3)cccn2c1N(C)C(=O)c1ccc(OC)cc1	.	.	.	23	.	.
CN=c1scc(C)n1/N=C/c1ccc(O)c(O)c1O	-17%	.	-39%	-5	-15	-11
COc1ccc(C(=O)N2CCN(c3ccccc3OC)CC2)cc1	12%	11%	-34%[5.75 µM]	1	84	21
Cc1ccc(C(=O)Nc2c(-c3ccccc3)nc3ccccn23)cc1	.	.	.	-11	.	.
O=C(c1ccc(Cl)c([N+](=O)[O-])c1)N1CCCc2ccccc21	13%	19%	?	-25	39*	34*
O=C1CSc2ccc(C(=O)NCCc3ccc(Cl)cc3Cl)cc2N1	?	.	.	0	.	.
O=C(CSc1nc2ccccc2s1)N1CCCCC1	-4%	129%	.	112	124*	43*
CCN(CC)CCNC(=O)c1ccc(NC(=O)COc2ccc3c(c2)CCC3)cc1	?	?	15µM*	7	.	.
C[C@@H]1CN([C@H](C)CO)C(=O)CCCn2nncc2CO[C@H]1CN(C)S(C)(=O)=O	.	.	.	26	.	.
Cc1ccc(S(=O)(=O)N2CCC3(CC2)OCCN3S(=O)(=O)c2cccs2)cc1	?	?	?	-24	.	.
COc1ccc(-c2noc(-c3ccc(NCCc4ccccc4)c([N+](=O)[O-])c3)n2)cc1OC	.	.	.	4	.	.
O=c1c(Cl)c(N2CCN(S(=O)(=O)c3ccc(F)cc3)CC2)cnn1-c1cccc(Cl)c1	?	8.3µM*	6.6µM*	-12	-13	4
Cc1ccc(S(=O)(=O)C2(C(=O)Nc3ccc(C(C)C)cc3)CC2)cc1	29%	29%	-37%	7	83*	50*
O=c1[nH]c(O)c(C=Nc2ccccc2[N+](=O)[O-])c(=O)[nH]1	.	29%	5%	.	15	1
CCOC(=O)c1c(C)[nH]c(C)c1S(=O)(=O)NCC(=O)NCc1ccccc1C	.	.	.	4	.	.

Screens as filed in PubChem BioAssay.
